High-throughput results (PubChem)
Tg IFNy HTS: blocks Toxoplasma gondii growth in the presence of IFN-gamma. activity change, negative = inhibition, % (concentration not given with the values). Toxoplasma gondii growth in IFN-gamma-treated host cells; stronger effect = lower value. AID 1259416. 69,000 tested, 3.8% active; in the data active = activity change below about -70%, passing the limit was not always enough;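 note: host cells are HeLa cells infected with Toxoplasma gondii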
* hit, by the source's call; i = inactive; ! = a repeat was not active. The full list was thinned out, with hits kept by preference.

SMILES	Tg IFNy HTS
CCC1CC(C(F)(F)F)n2nc(C3CCCN3S(=O)(=O)c3ccc(F)cc3)cc2N1 (stereo not given)	148
COc1ccc(-c2noc(-c3c(O)c4ccc(F)cc4[nH]c3=O)n2)cc1	-33
COc1ccccc1-c1nc(Cn2nnc(-c3nc(-c4cccs4)no3)c2C)c(C)o1	-24
COCC12CCCOC1CCN(C(=O)N1CCCC1)C2 (stereo not given)	34
Cc1ccc(C(=O)NCCc2sc(-c3ccc(Cl)cc3)nc2C)cc1C	-12
CCCCCCCCCCCC1C(=O)C(=O)CC(=O)C1=O	-82*!
COc1ccc(OCC(=O)N2CCC3(CC2)Nc2cc(OC)ccc2-n2cccc23)cc1	18
CCNc1ncc(CN(C)Cc2cccc3ncccc23)cn1	-30
Cc1cccc(CN2CCC(N(C)C)CC2C(=O)O)n1 (stereo not given)	3
COC(=O)[C@@H]1CCCN1Cc1nc(-c2cc(OC)c3c(c2)OCO3)oc1C	-42
Cc1cccc(OCC(=O)N2CCC(C(=O)NCCc3csc(-c4ccccc4)n3)CC2)c1	7
CCN1CCCC1CNC(=O)Cn1cccc1-c1nc(-c2ccccc2)cs1 (stereo not given)	7
CCc1nc(N)nc(N)c1-c1ccc(Cl)cc1	-95*
Cc1ccc(-c2nnc(-c3ccc4c(c3)OCO4)o2)cc1	113
CS(=O)(=O)N1CCC(NC(=O)CC2C(=O)NCCN2Cc2ccccc2)CC1 (stereo not given)	1
CC1CCCCN1CCCNC(=O)c1nc(-c2ccc(Cl)cc2)n2c1CCCCC2 (stereo not given)	-37
CS(=O)(=O)c1ccc(C2CC(=O)Nc3c2cnn3CC2CCCCC2)cc1 (stereo not given)	-43
CC(C)CCN1CCn2c(CO)nnc2C1	-26
Cc1cccc(C(=O)NCCc2csc(-c3ccccc3)n2)c1	152
COc1ccc(-c2cc3c(n(C)c2=O)CCN(C(=O)CCc2c(C)noc2C)C3)c2ccc(C)nc12	-3
CC(CC1=CCN(CC(=O)N(C)C)CC1)NC(=O)c1ccco1 (stereo not given)	11
C=CCN1C(=O)CCC12CCC(NCc1nccs1)CC2 (stereo not given)	168
Cc1ccc(NC(=O)c2nnn(Cc3nc(-c4cccc(Cl)c4)oc3C)c2C)c(Cl)c1	-3
COc1ccc(C)cc1NC(=O)c1nc(Nc2ccccc2)c2ccccc2n1	19
CN1CCN(c2ccc(OC(F)(F)F)c(Nc3ncc4c(n3)-c3c(c(C(N)=O)nn3CCO)CC4)c2)CC1	-81*
SMILES	Tg IFNy HTS
COc1ccccc1C(=O)N1CCN(Cc2cnc(N(C)C)nc2)CC1	-48
CCN1C(=O)CCc2cc(NC(=O)c3ccc(C)cc3)ccc21	-16
CCC(CC)C(=O)Nc1c[nH]c(=O)[nH]c1=O	-7
O=C(C1Cn2ccnc2C2(CCN(Cc3ccccn3)CC2)O1)N1CCCC1 (stereo not given)	-3
Cc1ccc(-n2c(Cc3c(C)n[nH]c3C)n[nH]c2=O)cc1C	0
COc1ccc2c(c1)NC1(CCN(C(=O)Nc3ccc4c(c3)OCO4)CC1)c1cccn1-2	i
C=CCN1C(=O)C2(c3ccccc31)c1[nH]c3ccccc3c1CCN2C(=O)C(C)C (stereo not given)	337
COc1ccc(S(=O)(=O)Nc2ccc3c(c2)OC[C@@H](C)N(Cc2cc(F)ccc2F)C[C@@H](C)[C@H](OC)CN(C)C3=O)cc1	-90*
c1ccc(SSc2ccccc2)cc1	10
CN1C(=O)c2cc(NC(=O)c3cccc(F)c3)ccc2OC[C@@H]2O[C@H](CC(=O)NCc3ccccc3Cl)CC[C@H]21	-22
COC(=O)c1cnc(SCC(=O)Nc2cccc(Cl)c2)n1C	34
COCC#Cc1ccc2c(c1)O[C@@H](CN(C)C(=O)C1CCOCC1)[C@H](C)CN([C@@H](C)CO)S2(=O)=O	-12
Cc1oc(-c2ccccc2)nc1Cn1cnc2nc3c(cc2c1=O)CC(C)CC3 (stereo not given)	20
O=C(Cn1c(=O)cc(C(=O)N2CCc3ccccc3C2)c2ccccc21)Nc1ccccc1	-3
Cc1c(Cl)cccc1NC(=O)CN1C(=O)CCc2cc(S(=O)(=O)N3CCCCC3)ccc21	-11
COc1ccc(CNC(=O)CCC2N=C3c4ccccc4N=C(SCc4cc(=O)n5cc(Cl)ccc5n4)N3C2=O)cc1 (stereo not given)	-4
CCn1ncc(C(=O)NCCN2N=C(c3ccccc3)CCC2=O)c1C	-6
CSCCNC(=O)Nc1ccc(Cl)cc1	34
C[C@@H]1CN([C@H](C)CO)S(=O)(=O)c2ccc(C#CC(C)(C)O)cc2O[C@H]1CN(C)Cc1ccc(F)cc1	-116*
C=C[C@H]1CN2CC[C@H]1C[C@H]2[C@H](O)c1ccnc2ccc(OC)cc12	-85*
C[C@@H]1CN([C@H](C)CO)S(=O)(=O)c2ccc(C#CC3(O)CCCC3)cc2O[C@@H]1CN(C)C(=O)Nc1cccc(F)c1	-99*
CCc1noc(CC)c1C(=O)Nc1nc(-c2ccc(OC)c(OC)c2)cs1	-82*
C#CCCC(=O)N(Cc1sccc1C)CC(C)C	15
Nc1ncnc2c1c(-c1cnc3[nH]ccc3c1)nn2C1CCCC1	-77*
COCCN1C(=O)CCc2cc(NC(=O)c3ccco3)ccc21	57
COc1ccc(-c2nc(Cc3noc(-c4ccccc4)n3)c(C)o2)cc1	-21
COc1ccc(-c2nc(CN3C(=O)C(O)(c4ccccc4)c4ccccc43)c(C)o2)cc1 (stereo not given)	-78*
